# Measured values published in PubChem BioAssay AID687016 (The Scripps Research Institute Molecular Screening Center, 2013).
# The campaign covered roughly 370,000 compounds. About 2,800 (0.76%) were called active. This excerpt belongs to a sample that is enriched for actives. Unmarked numbers belong to inactive results. Rule as the data show it: active = inhibition above about 21%; inactive = the rest.
# Target: E3 ubiquitin-protein ligase UHRF1 (Homo sapiens) (UniProt Q96T88)
# Test: UHRF1 methylated DNA binding inhibitors, primary screen, counter-screen for MBD2 inhibitor project, biochemical, TR-FRET, human UHRF1, single concentration (AID 687016);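 also: UHRF1 SRA domain binding a hemimethylated CpG hairpin DNA probe; 0% = median of test compound wells and 100% = reference inhibitor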
# Settings: UHRF1 binding to methylated oligo, at 4.4 µM, hits give high values
# E3 ubiquitin-protein ligase UHRF1 (Homo sapiens), sequence (Q96T88 whole entry, looked up, the tested form may be a part): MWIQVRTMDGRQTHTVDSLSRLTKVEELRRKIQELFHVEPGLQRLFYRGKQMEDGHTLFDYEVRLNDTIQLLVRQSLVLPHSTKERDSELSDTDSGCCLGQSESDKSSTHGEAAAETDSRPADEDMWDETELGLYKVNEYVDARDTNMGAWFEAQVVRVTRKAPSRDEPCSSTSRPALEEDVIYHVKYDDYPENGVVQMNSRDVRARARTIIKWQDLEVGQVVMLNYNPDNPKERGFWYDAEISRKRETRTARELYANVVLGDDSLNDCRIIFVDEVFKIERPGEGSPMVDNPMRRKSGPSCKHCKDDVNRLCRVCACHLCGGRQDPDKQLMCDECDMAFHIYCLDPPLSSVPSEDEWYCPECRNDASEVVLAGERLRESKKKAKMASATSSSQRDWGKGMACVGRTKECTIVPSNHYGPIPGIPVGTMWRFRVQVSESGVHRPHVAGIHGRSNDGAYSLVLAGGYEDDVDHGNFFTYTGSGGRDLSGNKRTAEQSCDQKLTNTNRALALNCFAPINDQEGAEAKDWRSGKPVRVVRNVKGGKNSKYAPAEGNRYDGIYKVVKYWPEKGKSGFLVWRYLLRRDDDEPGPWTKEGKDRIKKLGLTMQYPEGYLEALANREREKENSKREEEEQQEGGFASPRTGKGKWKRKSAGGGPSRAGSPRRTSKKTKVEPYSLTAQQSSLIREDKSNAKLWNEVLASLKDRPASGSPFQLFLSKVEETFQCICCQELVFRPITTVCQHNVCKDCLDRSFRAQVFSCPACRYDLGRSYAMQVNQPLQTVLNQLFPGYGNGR
row,SMILES,inhibition
1,O=C1NC(=O)N(Cc2ccco2)C(=O)/C1=C\c1ccc(-c2ccc(F)cc2)o1,81.8% (active)
2,Cn1cc(C(=O)OCC(=O)N2CCCC2)c2ccccc21,73.7% (active)
3,CN(C)CCCN=Cc1c(O)n(Cc2ccco2)c(=O)[nH]c1=O,0.23%
4,CCOC(=O)C(O)(c1ccc(N=Cc2ccccc2O)c(C)c1)C(F)(F)F (stereo not given),-1.83%
5,Cc1ccccc1CCC[C@@H](CC1CCCCC1)CN(C)C(=O)Oc1ccccc1,-0.75%
6,CC(=O)Nc1ccccc1C(=O)OCC(=O)c1cccc2ccccc12,0.36%
7,Cc1cc(/C=C2/C(=O)NC(=O)N(Cc3ccco3)C2=O)c(C)n1-c1ccc(C(=O)O)cc1,78.5% (active)
8,O=c1c2ccccc2nc(-c2ccc(Cl)cc2Cl)n1-c1ccncc1,-0.96%
9,Cc1cc(C=C2C(=O)NC(=O)NC2=O)c(C)n1-c1ccncc1,-7.92%
10,COc1ccc(N2C(=O)/C(=C/c3ccco3)C(=O)NC2=S)cc1,68.7% (active)
11,NC(=O)Cn1cc(C(=O)c2ccccc2F)c2ccccc21,-1.97%
12,O=C1C2CCN(CC2)C1(CO)CO,0.15%
13,CCOC(=O)[C@]12Cc3ccccc3[C@H]1N(C1CCCCC1)C(=O)c1cc(OC)ccc12,-1.33%
14,Cc1ccnc(-n2c(C)cc(/C=C3\C(=O)NC(=S)N(C)C3=O)c2C)c1,1.95%
15,CC(=CCOc1ccc2ccc(=O)oc2c1)C1=CC(=O)C(C)(C)O1,0.79%
16,COP(=O)(Sc1ccccc1)C(Cc1ccccc1)NC(=O)OCc1ccccc1 (stereo not given),-3.61%
17,S=C(NCCc1ccccc1)N1Cc2cc(N3CCOCC3)ccc2-n2nncc2C1,-3.2%
18,CC(C)c1ccc(OCC(=O)N2CCCN(C)CC2)cc1,-1.28%
19,CO[C@H]([C@H](C)/C=C/N(C)C=O)[C@@H](C)C(=O)CC[C@H](C)[C@H](O)[C@H](C)[C@H]1OC(=O)/C=C/C(C)=C/[C@H](O)[C@H](OC)C[C@@H]2C=CC[C@@H](C[C@H](OC)[C@@]3(CO3)[C@@H](OC)C[C@@H](OC)[C@@H]1C)O2,-2.95%
20,CC(C)CN1CCN(Cc2ccccc2C(F)(F)F)CC1CCO (stereo not given),-2.88%
